Experiment in all cases: NCI-60 one-dose screen, 48 h (100 = growth as untreated, 0 = no growth, -100 = all killed)
Holding throughout (settings): 10 µM unless noted

Assay [1] relates to RPMI-8226 leukemia.
The test system of assay [2] is OVCAR-8 ovarian.
Assay [3] has as its system OVCAR-5 ovarian.
Assay [4] deals with SK-OV-3 ovarian.
The test system of assay [5] is IGROV1 ovarian.
For assay [6], the system named is OVCAR-3 ovarian.
Assay [7] relates to HS 578T breast.
The subject of assay [8] is NCI/ADR-RES ovarian.
Assay [9] relates to OVCAR-4 ovarian.

Compounds without any hit were thinned out: in the full panel of roughly 83,000, 20% have a hit.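 In brief: 96-well plates, 48 h treatment, single concentration, percent growth endpoint.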 Values without a mark were called inactive. Calls of active or inactive are those of the source. How the source made its calls: active means growth percent below 10; inactive means the rest.

Regarding `Cc1ccc(S(N)(=O)=O)cc1Cl`, the growth was 103% in [1]; 105% in assay [2]; 103% in [3]; 110% in assay [4]; 109% in assay [5]; 115% in assay [6]. Also, the growth in assay [7] and in assay [8] was 117% in each case.
In the case of `Oc1cc(O)c2c(c1)O[C@H](c1ccc(O)c(O)c1)[C@@H](O)C2`, the growth was 98% in assay [2]; 100% in assay [3]; 109% in assay [4]; 103% in assay [5]; 117% in assay [7]; 101% in [8].
Take `NNC(=O)N/N=C1\C(=O)N(c2nccs2)C(=O)C(=O)C1c1nc2ccccc2s1` (stereo not drawn): the growth in assay [2] is 95%; in assay [3] it was 102%; in assay [9], 105%; in [4], 103%; in [5], 93.2%; in assay [6], 102%. The growth was 96.2% in assay [7] and 103% in [8].
Consider `Cc1ccccc1CC(N)C(=O)O` (stereo not drawn), for which the growth in [1] is 109%; in [2], 104%; in assay [3], 116%; in assay [9] it was 103%; in [4], 104%; in assay [6] it was 104%. The growth in assay [7] and in assay [8] was 114% throughout.
With `CCCCCCCCCCCCSC1=C(Cl)C(=O)C(OC)=C(OC)C1=O`, the growth in assay [2] is 28.7%; in [3], 80%; in assay [9], 38.8%; in [4], 79.9%; in assay [5], 5.92% (active); in assay [6], 38.8%. Besides, the growth in assay [7] was 67.3%; in [8], 34.9%.
`COc1ccc(Br)c2c1C(=O)CC2`: the growth was 112% in assay [1]; 106% in assay [2]; 97.8% in assay [3]; 107% in [9]; 112% in [4]; 140% in assay [7]. Also, in [8], the growth is 110%.
On to `CCOc1ccc2c(c1)c(C)cc(C)[n+]2CC`, for which the growth in [2] was 62.4%; in [3], 98.5%; in assay [4] it was 83.4%; in [5], 82.3%; in assay [7], 104%; in assay [8] it was 113%.
Consider `N#C/C(=C\c1ccc(C#N)cc1)C(=O)c1ccccc1`, for which the growth in assay [2] is 101%; in [3], 104%; in assay [9], 98.7%; in assay [4] it was 109%; in assay [6], 105%; in assay [7], 116%. Further, the growth in [8] was 98.7%.
In the case of `Cc1cc(CC(=O)NCCO)n(CCO)c(=O)c1`, the growth in assay [2] was 103%; in [3], 106%; in assay [9] it was 108%; in assay [4], 104%; in assay [5], 108%; in assay [6] it was 106%. Also, the growth in assay [7] is 101%; in assay [8] it was 106%.
Take `O=c1n(CC2CO2)c(=O)n(CC2CO2)n1CC1CO1` (stereo not drawn): the growth in assay [1] was 57.5%; in assay [2] it was 75%; in assay [3], 130%; in [9] it was 85.2%; in assay [4], 49.2%; in assay [7], 90.5%. The growth in assay [8] was 65.5%.
Regarding `CN(C)Cc1ccccn1`, the growth was 101% in assay [2]; 102% in assay [3]; 106% in [9]; 112% in assay [4]; 102% in [5]; 117% in assay [6]. Also, the values for the growth in [7] and in assay [8] were 114% and 103%, respectively.
As to `Cc1cc(NC(=O)c2ccccc2)c(Cl)cc1N`, the growth in [2] is 95.9%; in [3], 103%; in assay [9] it was 97.5%; in assay [4], 107%; in assay [6], 119%; in [7] it was 109%. In [8], the growth is 102%.
As to `S=C=Nc1ccc2ccccc2c1`, the growth was 105% in assay [2]; 107% in assay [3]; 117% in assay [5]; 114% in [6]; 104% in assay [7]; 102% in assay [8].
Consider `CCC(=O)C1C(=O)c2ccccc2C1=O`, for which the growth was 115% in assay [1]; 99.8% in assay [2]; 103% in assay [3]; 102% in assay [9]; 116% in assay [4]; 104% in [6]. In addition, the growth is 135% in assay [7] and 106% in assay [8].
`CN1CCCN(C(c2ccccc2)c2ccc(Cl)cc2)CC1` (stereo not drawn): the growth was 101% in [1]; 105% in assay [2]; 98.8% in assay [3]; 84.2% in [9]; 110% in [4]; 104% in [6]. Further, the growth in assay [7] was 86.3%; in [8], 94%.
In the case of `CCNc1ccc2ccccc2c1N=Nc1ccc(N=Nc2ccccc2)cc1`, the growth is 104% in assay [2]; 93.1% in assay [3]; 98.4% in assay [9]; 97.4% in [4]; 0.773% (active) in [5]; 109% in assay [6]. Moreover, the growth in assay [7] is 110%; in [8], 109%.
For the compound `O=C1Nc2ccccc2/C1=C\c1ccccc1O`, the growth in [2] is 91.1%; in [3], 94.4%; in [9], 80.9%; in assay [4], 94.7%; in assay [5] it was 17.9%; in [7] it was 86.2%. The growth in assay [8] is 84.9%.
For `O=[N+]([O-])c1c(O)c(CNCCCO)cc(CNCCCO)c1O`, the growth in assay [2] is 106%; in [3], 108%; in [9], 105%; in assay [4], 106%; in [5] it was 2.99% (active); in [6], 152%. For the same compound, in [7], the growth was 97.1%.
On to `C(=C\c1ccncc1)/c1ccncc1`, for which the growth in [2] was 121%; in assay [3], 114%; in [9], 92.4%; in [4] it was 120%; in assay [6] it was 169%; in assay [7], 114%. For the same compound, the growth in [8] is 98%.
For the compound `COC1=C(OC)C(=O)C(SC/C=C(\C)CCCC(C)CCCC(C)CCCC(C)C)=CC1=O` (stereo not drawn), the growth was 18.7% in [2]; 25.7% in assay [3]; 27.9% in assay [9]; 45.4% in [4]; -9.75% (active) in [5]; 13.6% in assay [6]. The growth in assay [7] is 63.6%; in assay [8] it was 11.6%.
Consider `Cc1cc2c(C(C)C)c(O)c(O)c(C=Nc3ccccc3[N+](=O)[O-])c2c(O)c1-c1c(C)cc2c(C(C)C)c(O)c(O)c(C=Nc3ccccc3[N+](=O)[O-])c2c1O`, for which the growth was 76.2% in [2]; 102% in [3]; 74.4% in [9]; 97.5% in assay [4]; 80.6% in [5]; 79.1% in assay [6]. The growth was 81% in [7] and 94.8% in assay [8].
For the compound `O=C(N/N=C\c1ccc(Cl)cc1Cl)c1ccncc1`, the growth is 91.5% in assay [1]; 101% in assay [2]; 105% in assay [3]; 117% in assay [4]; 96.3% in [5]; 113% in [6]. Besides, the figures for the growth in assay [7] and in [8] were 123% and 102%, respectively.
As to `Cc1cc(Nc2ccc3c(c2)OCO3)c2cc3c(cc2n1)OCO3`, the growth in [2] is 25.7%; in [3] it was 45%; in assay [9] it was 81.4%; in [4] it was 16.2%; in assay [6], -45.1% (active); in [7], -14.2% (active). Besides, in assay [8], the growth was -8.22% (active).
Take `COc1nc2ccccc2s1`: the growth in assay [1] is 91.6%; in assay [2] it was 96.3%; in assay [3], 93.1%; in assay [4], 89.5%; in assay [5], 98.6%; in assay [7], 91%. In addition, in assay [8], the growth is 99.2%.
In the case of `Nc1ncnc(Nc2ccccc2)n1`, the growth is 106% in assay [2]; 105% in assay [3]; 117% in assay [4]; 102% in [5]; 117% in [6]; 102% in [7]. Moreover, the growth in assay [8] is 111%.
On to `O=C1C=C[C@H](O)[C@@]2(CO)O[C@@H]12`, for which the growth in assay [2] was 78.2%; in assay [3], 126%; in assay [9], 90%; in assay [4], 115%; in [5] it was 27.6%; in [6], 55%. The growth in assay [7] was 100%; in assay [8], 86.3%.
`Cc1cc(C)cc(OCC(=O)O)c1`: the growth was 108% in [1]; 100% in assay [2]; 94.6% in assay [3]; 113% in assay [9]; 101% in assay [4]; 124% in assay [6]. Moreover, the growth in assay [7] and in assay [8] was 105% in each case.
Regarding `CCOC(=O)/C(C#N)=C\c1c[nH]c2ccccc12`, the growth is 55.7% in assay [1]; 85% in assay [2]; 111% in assay [3]; 86.8% in assay [9]; 96.2% in assay [4]; 103% in [6]. The growth was 116% in assay [7] and 88.5% in [8].

For the origin of these results see PubChem BioAssay (NCI).
